Results: PubChem BioAssay AID2462 (Broad Institute, 2010)
Out of some 330,000 compounds screened, about 220 (0.067%) were called active. Shown is part of a subset that was picked to be rich in actives. Values without a mark were called inactive.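 Rule for the calls: active = over half of replicate activation scores above 10%, or exactly half above 10 with the replicate mean above 10; inconclusive = replicate mean below 10 yet half the replicates above 10; inactive = over half of replicates below 10.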

Assay: inducers of caspase signal in A1-primed MEFs – cell-based, luminescence, HTS, A1 inhibitor project, primary screen (AID 2462)
Conditions: MEF A1-2A-BIM cells, Caspase-Glo 3/7 luminescence, 3 h; active compounds read high; percent of clofoctol response, vehicle zero; concentration not given here

Q: With `CCc1ccc(OCC2c3cc(OC)c(OC)cc3CCN2C(C)=O)cc1` (stereo not drawn) as the compound, how does the caspase activation read?
A: 0.768%

Q: Which caspase activation does the source give for `CC(=O)N(CN1C(=O)C2C3C=CC(C3)C2C1=O)c1cccc(Cl)c1` (stereo not drawn) here?
A: 0.192%

Q: For `COc1cccc(NC(=O)Cn2c3ccc(F)cc3c3nc4n(c(=O)c32)CCS4)c1`, which caspase activation is on record?
A: -1.98%

Q: For `CN(C)C(=O)Cn1c(=O)n(S(=O)(=O)c2ccccc2)c2ccccc21`, which caspase activation is on record?
A: -0.645%

Q: Which caspase activation does the source give for `CNC(=O)COc1ccc(S(=O)(=O)Nc2ccccc2)cc1` here?
A: -0.951%

Q: Which caspase activation does the source give for `COC(=O)CNC(=O)c1ccc2c(c1)S(=O)(=O)c1ccccc1C2=O` here?
A: -0.413%

Q: Which caspase activation does the source give for `COc1cc(/C=C/C(=O)OCC(=O)c2ccccc2)cc(OC)c1OC` here?
A: 0.0945%

Q: Which caspase activation does the source give for `COc1ccc2c(c1)CCNC2Cc1ccc(OC)c(O)c1` (stereo not drawn) here?
A: 2.35%

Q: With `COc1ccc(Nc2ccc([N+](=O)[O-])cn2)cn1` as the compound, how does the caspase activation read?
A: -0.342%

Q: For `CCOc1ccc(Br)cc1S(=O)(=O)Nc1ccc(S(=O)(=O)Nc2cc(C)on2)cc1`, which caspase activation is on record?
A: 1.21%

Q: With `COc1ccc(OC)c(/C=C/C(=O)c2ccc3c(c2)OCO3)c1` as the compound, how does the caspase activation read?
A: -0.508%

Q: For `O=C(O)c1ccn(COc2ccc(Br)cc2)n1`, which caspase activation is on record?
A: -1.22%

Q: For `O=[N+]([O-])/C=C/c1ccc2c(ccn2Cc2ccccc2)c1`, which caspase activation is on record?
A: 9.93% (active)

Q: For `COc1cc(C2C(N3C(=O)c4ccccc4C3=O)C(=O)N2c2ccc(C)c(C)c2)cc(OC)c1OC` (stereo not drawn), which caspase activation is on record?
A: 0.266%

Q: With `O=C(NNC(=O)c1cccc(S(=O)(=O)Nc2ccc(Cl)cc2)c1)c1ccc(=O)[nH]c1` as the compound, how does the caspase activation read?
A: -1.36%

Q: Which caspase activation does the source give for `COc1ccc(S(=O)(=O)N(C)C[C@H]2Oc3ccc(NS(=O)(=O)c4cccs4)cc3CC(=O)N([C@H](C)CO)C[C@H]2C)cc1` here?
A: -0.719%

Q: Which caspase activation does the source give for `CC[C@H]1CN2CCc3cc(OC)c(OC)cc3[C@@H]2C[C@@H]1C[C@H]1NCCc2cc(OC)c(OC)cc21` here?
A: 7.26% (active)

Q: Which caspase activation does the source give for `Cc1cc(NC(=O)CSc2nc3ccccc3n2CC(C)C)no1` here?
A: 0.633%

Q: For `CCCN(c1ccc(C)cc1)c1nc(=O)c2cccnc2s1`, which caspase activation is on record?
A: 0.23%

Q: For `CCC1(C(=O)c2ccccc2)C(c2cccc([N+](=O)[O-])c2)C1(C(=O)OC)C(=O)OC` (stereo not drawn), which caspase activation is on record?
A: -0.612%

Q: Which caspase activation does the source give for `CC(=O)c1ccccc1NC(=O)C1CC(=O)N(c2ccc3c(c2)OCCO3)C1` (stereo not drawn) here?
A: 0.41%

Q: Which caspase activation does the source give for `CCc1ccc(/C=N/NC(=O)c2ccc(OC3CCCC3)cc2)s1` here?
A: -0.334%

Q: Which caspase activation does the source give for `COc1ccc(C[C@H]2CN3C(=NC[C@H]3C)N2CCNC(=O)CCC2CCCCC2)cc1` here?
A: 0.277%

Q: Which caspase activation does the source give for `Cc1c(C(=O)N2CCN(c3ccc(F)cc3)CC2)oc2c1C(=O)CCC2` here?
A: -0.061%

Q: With `FC(F)(F)c1ccnc(Oc2ccc(C3=NCCS3)cc2)c1` as the compound, how does the caspase activation read?
A: -5.34%

Q: Which caspase activation does the source give for `CN(C)c1ccc(Nc2c3c4c(cccc4n(C)c2=O)C(=O)c2ccccc2-3)cc1` here?
A: -0.124%

Q: With `Cc1ccc(C(C[N+](=O)[O-])c2c(C)cc3ccccn23)cc1` (stereo not drawn) as the compound, how does the caspase activation read?
A: 1.62%

Q: Which caspase activation does the source give for `CC(C)n1cnc2c(NCc3ccccc3)cc(N[C@@H](CO)Cc3ccccc3)cc21` here?
A: -2.12%

Q: Which caspase activation does the source give for `CC(=O)Nc1ccc(Sc2ccccc2C(=O)N2CCCC2)cn1` here?
A: 0.126%

Q: Which caspase activation does the source give for `Cc1cc(OCCN2CCCC2)cc(C(C)C)c1` here?
A: 0.0914%

Q: Which caspase activation does the source give for `CC(=O)Nc1ccc(C(=O)OCC(=O)Nc2ccc([N+](=O)[O-])cc2C(F)(F)F)cc1` here?
A: 0.347%

Q: For `CCOc1ccc(NC(=O)CC2C(=O)N(c3ccccc3)C(=O)N2CCOC)cc1` (stereo not drawn), which caspase activation is on record?
A: 0.358%

Q: Which caspase activation does the source give for `CC(C)CC(=O)c1c[nH]c(C(=O)NCc2ccccc2)c1` here?
A: 6.29% (active)

Q: Which caspase activation does the source give for `CC12CCC(C(=O)N(NC(=O)c3ccccc3O)C1=O)C2(C)C` (stereo not drawn) here?
A: 1.44%

Q: With `COc1cc(SC#N)ccc1N=Cc1c(C)[nH]n(-c2ccc(C)cc2)c1=O` as the compound, how does the caspase activation read?
A: 11.1% (active)

Q: For `Cc1cccc(C(=O)NCc2nnc(SC(C)C(=O)Nc3nnc(C)s3)n2C)c1` (stereo not drawn), which caspase activation is on record?
A: 0.308%

Q: Which caspase activation does the source give for `C=CCOc1c(CNn2cn[nH]c2=S)cccc1OC` here?
A: 0.398%

Q: Which caspase activation does the source give for `COC(=O)[C@H]1Cc2cnoc2C[C@]1(C)C(=O)O` here?
A: -0.157%

Q: For `Cc1cc(NC(=O)CSc2nc3cc(Cl)ccc3c(=O)n2Cc2ccco2)no1`, which caspase activation is on record?
A: 29.5% (active)

Q: For `COc1ccc(N2C(=O)/C(=C\c3ccco3)N=C2SCC(N)=O)cc1Cl`, which caspase activation is on record?
A: -0.66%

Q: Which caspase activation does the source give for `O=C(c1ccc(F)cc1)c1c[nH]c(C(=O)NCc2cccnc2)c1` here?
A: 0.0496%

Q: With `CC1CCc2[nH]c3ccc(C(=O)N(C)CC(=O)Nc4cccc(F)c4)cc3c2C1` (stereo not drawn) as the compound, how does the caspase activation read?
A: 0.268%

Q: For `CCOc1ccccc1NC(=O)NC1CCCCCCC1`, which caspase activation is on record?
A: -0.841%

Q: Which caspase activation does the source give for `CCC1CCCCN1CCCNC(=O)c1cc2c(Cl)nc3ccccc3c2s1` (stereo not drawn) here?
A: -0.978%

Q: For `O=C(Nc1nnc(C2=COCCO2)o1)c1ccc([N+](=O)[O-])s1`, which caspase activation is on record?
A: -4.99%

Q: For `CCOC(=O)CSc1ccccn1`, which caspase activation is on record?
A: -0.651%

Q: With `NC(=O)COC(=O)c1cc(S(=O)(=O)N2CCN(c3ccccc3)CC2)ccc1Cl` as the compound, how does the caspase activation read?
A: 0.691%

Q: Which caspase activation does the source give for `CCN(CC(=O)Nc1ccc(OC)cc1)C(=O)CSCc1ccc(C)cc1` here?
A: -0.709%

Q: Which caspase activation does the source give for `COc1ccc(C(=O)NCCSc2ccccc2C)cc1` here?
A: -1.26%

Q: Which caspase activation does the source give for `N#Cc1c(-c2ccc(F)cc2)cc(C2CC2)nc1SCC(=O)c1cccs1` here?
A: -0.105%

Q: With `O=C(N/N=C/c1cccc(OCc2ccccc2)c1)c1ccc(Br)o1` as the compound, how does the caspase activation read?
A: 0.285%

Q: Which caspase activation does the source give for `CCC(C)N(C(=O)COC(=O)C1C(C(=O)OC)=C(C)NC(C)=C1C(=O)OC)C1CCS(=O)(=O)C1` (stereo not drawn) here?
A: -0.124%

Q: For `Cc1ccc(S(=O)(=O)N(CC(O)CN2C(=O)NC(C)(C)C2=O)c2cccc([N+](=O)[O-])c2)cc1` (stereo not drawn), which caspase activation is on record?
A: 0.0755%

Q: With `N#CCOc1ccc(C2=NO[C@@H]3[C@@H]4C[C@@H]([C@H]5C(=O)N(c6ccc7c(c6)OCO7)C(=O)[C@@H]45)[C@H]23)cc1` as the compound, how does the caspase activation read?
A: 0.442%

Q: Which caspase activation does the source give for `CCOC(=O)c1c(NC(=O)CCCN2CCOCC2)sc2c1CC(C)(C)OC2` here?
A: -0.683%

Q: For `O=C(CSc1nc(Nc2ccccc2)nc(N2CCOCC2)n1)Nc1cc(Cl)ccc1O`, which caspase activation is on record?
A: 0.376%

Q: With `O=C(CCc1nnc2ccc(NCc3ccccc3Cl)nn12)NCC1CCN(C2CCCC2)C1` (stereo not drawn) as the compound, how does the caspase activation read?
A: -0.323%

Q: For `COC(=O)C(=Nc1ccccc1)/C(C(=O)C(=O)N(C)c1ccccc1)=C(\O)c1ccc(Cl)cc1`, which caspase activation is on record?
A: -1%
